High-throughput results deposited in PubChem by Broad Institute.
Shh pathway inh: blocks Sonic Hedgehog signaling. Shh-LIGHT2 Gli-luciferase reporter, 30 h. inhibition, % (test concentration not listed). 22,000 tested, 2.1% active;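 active means mean inhibition across valid replicates above about 65%, limit read from the data; inconclusive means mean under the limit, yet half or more replicates past it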;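 further: pathway switched on by Shh-conditioned medium diluted 1 in 25 in low serum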
NOMO-1 viab: STK33 inhibitor candidate reducing NOMO-1 cell viability; AID 2330; NOMO-1 AML viability, CellTiter-Glo luminescence, 72 h; inhibition, % (no concentration beside the values); 37,000 tested, 7.5% active; in the data active means inhibition above about 80%; inconclusive means no clear call, values can overlap the other calls
MITF inhib: blocks MITF activity; TRPM1 promoter luciferase, luminescence, 24 h; inhibition, % (test concentration not listed); 37,000 tested, 0.28% active; in the data active means inhibition above about 85%; inconclusive means no clear call, values can overlap the other calls; inactive means below about 68%;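 further: human melanocyte line stably carrying TRPM1 promoter luciferase reporter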
* hit, by the source's call; ? = inconclusive; · = not tested or not shown. Compounds with a hit are over-represented: about 8.1% of the library has one in this group of screens.

SMILES | Shh pathway inh | NOMO-1 viab | MITF inhib
C[C@@H]1CCCCO[C@H](CN(C)Cc2ccc3c(c2)OCO3)[C@@H](C)CN([C@H](C)CO)C(=O)c2cc(NS(C)(=O)=O)ccc2O1 | · | 6 | -9
C[C@@H]1CCCCO[C@H](CN(C)S(=O)(=O)c2ccc(Cl)cc2)[C@@H](C)CN([C@H](C)CO)C(=O)c2cc(NC(=O)Nc3ccc(C(F)(F)F)cc3)ccc2O1 | 32 | 98* | 15
NC(=O)c1c(NC(=O)COc2ccc(Cl)cc2Cl)sc2c1CCCC2 | · | 25 | -25
CC(C)NC(=O)N(C)C[C@H]1Oc2c(NS(=O)(=O)c3ccc(F)cc3)cccc2C(=O)N([C@H](C)CO)C[C@H]1C | -9 | 26 | 0
C/C=C1/[C@H](O[C@@H]2O[C@H](CO)[C@@H](O)[C@H](O)[C@H]2O)OC=C(C(=O)OC)[C@H]1CC(=O)OCCc1ccc(O)c(O)c1 | -28 | · | ·
Cc1nn(C(=O)Cn2nc([N+](=O)[O-])cc2C)c(C)c1Cl | · | -12 | -16
C[C@H]1CN([C@@H](C)CO)C(=O)Cc2cc(NC(=O)Cc3ccccc3)ccc2O[C@H]1CN(C)Cc1ccc(-c2ccccc2)cc1 | -41 | 99* | 2
O=C1C(Nc2ccccc2)=CC(=O)c2ncccc21 | 94* | 142* | 97*
C[C@@H]1CN([C@H](C)CO)C(=O)Cc2cc(NC(=O)NC3CCCCC3)ccc2O[C@H]1CN(C)Cc1ccncc1 | 9 | 6 | 8
O=C(Cn1c2ccccc2n2nc(-c3cccs3)nc12)c1ccc(Cl)cc1 | · | 115* | 7
C[C@@H]1CN([C@@H](C)CO)C(=O)c2cccc(NC(=O)Nc3ccc4c(c3)OCO4)c2O[C@@H]1CN(C)Cc1ccc(C(F)(F)F)cc1 | 38 | 82* | -1
C[C@H](CO)N1C[C@H](C)[C@H](CN(C)Cc2ccc(Oc3ccccc3)cc2)Oc2ccc(NC(=O)Nc3ccc(F)cc3)cc2CC1=O | 17 | 98* | -10
C[C@H]1CN([C@@H](C)CO)C(=O)Cc2cc(NC(=O)Nc3ccc(C(F)(F)F)cc3)ccc2O[C@H]1CN(C)S(=O)(=O)c1cn(C)cn1 | -4 | 125* | 6
C[C@@H]1CN([C@@H](C)CO)C(=O)Cc2cc(NC(=O)CCCN(C)C)ccc2O[C@@H]1CN(C)CC1CCCCC1 | -2 | 8 | 1
Cc1ccc(S(=O)(=O)Nc2cccc3c2O[C@H](CN(C)Cc2ccc(C(=O)Nc4ccccc4N)cc2)[C@H](C)CN([C@H](C)CO)C3=O)cc1 | · | 129* | 31
COc1ccc(CN(C)C[C@@H]2Oc3ccc(NC(=O)Nc4ccc(C(F)(F)F)cc4)cc3CC(=O)N([C@@H](C)CO)C[C@@H]2C)cc1 | 3 | 17 | 5
COc1ccc(-c2nc3ccc4ccccc4c3c3c2CCC3)cc1 | -106 | -5 | -74
COc1ccc2c(c1)OCC(Cc1ccc(OC)c(O)c1)C2=O (centres undefined) | 19 | 109* | 13
C[C@@H]1CN([C@H](C)CO)C(=O)Cc2cc(NC(=O)NC3CCCCC3)ccc2O[C@@H]1CN(C)S(=O)(=O)c1ccc(Cl)cc1 | -19 | 22 | 20
C[C@H]1CN([C@@H](C)CO)C(=O)c2cccc(NC(=O)Nc3ccccc3)c2O[C@H]1CN(C)C(=O)Nc1ccc(C(F)(F)F)cc1 | 1 | 59 | 24
C[C@@H]1CN([C@H](C)CO)C(=O)c2cc(NC(=O)Nc3ccc4c(c3)OCO4)ccc2O[C@@H]1CN(C)S(=O)(=O)c1ccc(F)cc1 | · | 95* | 17
Cc1ccc(S(=O)(=O)Nc2ccc3c(c2)CC(=O)N([C@H](C)CO)C[C@@H](C)[C@@H](CN(C)Cc2ccccc2)O3)cc1 | -9 | 85* | -3
CC(=O)O[C@H]1[C@H](Oc2cc(O)cc(O)c2C(=O)c2cc(O)cc(O)c2)O[C@H](CO)[C@@H](OC(=O)c2ccccc2)[C@@H]1O | -29 | -2 | 1
COC(=O)c1c(NC(=O)c2ccccc2N(C)S(=O)(=O)c2ccccc2)sc2c1CCCC2 | · | 117* | 48
C[C@@H]1CCCCO[C@@H](CN(C)CC2CCCCC2)[C@@H](C)CN([C@H](C)CO)C(=O)c2cc(NS(=O)(=O)c3ccc(Cl)cc3)ccc2O1 | -4 | 97* | 13
SMILES | Shh pathway inh | NOMO-1 viab | MITF inhib
C[C@]12CCC(=O)C=C1CC[C@@H]1C2CC[C@@]2(C)C1CC[C@@H]2C(=O)CO (some centres undefined) | ? | 13 | 5
Cc1cc(Cl)ccc1NC(=O)c1ccc(OCC(=O)Nc2ccccc2)cc1 | · | 35 | 2
C[C@@H]1CN([C@H](C)CO)C(=O)Cc2cc(NC(=O)Nc3ccc4c(c3)OCO4)ccc2O[C@@H]1CN(C)C(=O)Nc1ccc(C(F)(F)F)cc1 | 25 | 8 | 0
COc1ccc(S(=O)(=O)Nc2ccc3c(c2)CC(=O)N([C@@H](C)CO)C[C@H](C)[C@H](CN(C)Cc2ccc4c(c2)OCO4)O3)cc1 | 1 | 22 | -4
COC(=O)c1c(NC(=O)c2ccc(N(C)S(=O)(=O)c3ccc(C)cc3)cc2)sc2c1CCCC2 | · | -18 | -5
C[C@H](CO)N1C[C@H](C)[C@H](CN(C)Cc2ccc(Cl)c(Cl)c2)Oc2ccc(NC(=O)Nc3ccccc3)cc2CC1=O | 32 | 116* | 29
C[C@@H]1CN([C@H](C)CO)C(=O)c2cccc(NC(=O)Nc3ccccc3)c2O[C@H]1CN(C)Cc1ccc(C(=O)Nc2ccccc2N)cc1 | · | 139* | 9
C[C@@H]1CN([C@H](C)CO)C(=O)Cc2cc(NC(=O)C3CCCCC3)ccc2O[C@H]1CN(C)Cc1ccc(C(F)(F)F)cc1 | -37 | 50 | -1
C[C@H]1CN([C@@H](C)CO)C(=O)c2cc(NC(=O)c3ccncc3)ccc2O[C@@H]1CN(C)CC1CCCCC1 | -23 | 25 | 0
Cc1c(Br)sc2sc(-c3ccnc(SCC(=O)NC(C)C)n3)c(C)c12 | -16 | 115* | 19
COc1ccc(Cl)cc1NC(=O)C(C)N(c1ccc(C)cc1)S(C)(=O)=O (centres undefined) | · | 31 | 7
C[C@@H]1CCCCO[C@H](CN(C)Cc2ccc(Cl)c(Cl)c2)[C@@H](C)CN([C@H](C)CO)C(=O)c2cc(NS(=O)(=O)c3cccs3)ccc2O1 | 43 | 61 | 22
CC(=O)Nc1ccc(C(=O)CSc2nnc(-c3ccccc3Cl)o2)cc1 | · | 30 | -56
CCC(=O)NC(c1ccco1)c1cc(Cl)c2cccnc2c1O (centres undefined) | 104* | 126* | 46
